Screening data from PubChem BioAssay.
Shown are actives, neighbours in structure and some others; about 17% of the full set was active somewhere.
TDP1 inh = qHTS Assay for Inhibitors of Tyrosyl-DNA Phosphodiesterase (TDP1); Tyrosyl-DNA phosphodiesterase 1 (Homo sapiens), Q9NUW8; recombinant TDP1, AlphaScreen DNA substrate cleavage; Potency, µM (highest dose often 130 µM), inactives show top-dose activity change, negative = inhibition, usual class: inhibitors; 350,000 tested, 0.28% active; also: % is scaled to controls: 0 for no effect and ±100 for the full control effect; nearly all actives have a fitted effect of over 40% in size
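Compounds were preincubated with Tdp1 (1 nM final) for 15 min at room temperature before substrate (15 nM final) started a 5 min reaction; beads (10 ug/ml final) were then added for 10 min before AlphaScreen detection.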
DT40 TDP1 CPT = qHTS for Inhibitors of human tyrosyl-DNA phosphodiesterase 1 (TDP1): qHTS in cells in presence of CPT; chicken DT40 Tdp1-/-;hTDP1 cells + 20 nM CPT, ATP luminescence, 48 h; Potency, µM (titrated, usually from 46.2 µM), without a hit: at the highest dose activity change, negative = growth inhibition, most hits filed as inhibitors; 420,000 tested, 12% active; AID 686979, 2013; also: % is scaled to controls: 0 for no effect and ±100 for the full control effect; nearly all actives have a fitted effect of over 55% in size
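Chicken DT40 Tdp1-/- cells stably complemented with human TDP1 were seeded at 400 cells/well in medium containing 20 nM camptothecin, exposed to pin-transferred compounds, and grown at 37 °C for at least 48 hr. Viability was read as ATP luminescence.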
DT40 TDP1 no CPT = qHTS for Inhibitors of human tyrosyl-DNA phosphodiesterase 1 (TDP1): qHTS in cells in absence of CPT; DT40 Tdp1-/- hTDP1 cells, no CPT, ATP luminescence, 48 h; Potency, µM (highest dose often 46.2 µM), for inactives: at the highest dose activity change, negative = growth inhibition, usual class: inhibitors; 420,000 tested, 15% active; AID 686978, 2013; also: % is scaled to controls: 0 for no effect and ±100 for the full control effect; nearly all actives have a fitted effect of over 55% in size
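Luminescent ATP content (CellTiter-Glo) served as the growth readout. Knockout chicken DT40 cells expressing human TDP1 were exposed to compounds without camptothecin for a minimum 48 hr at 37 °C.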
ClpP mod = qHTS Assay for Activators of ClpP; ATP-dependent Clp protease proteolytic subunit (Bacillus subtilis (strain 168)), P80244; purified B. subtilis ClpP, FRET peptide cleavage, 20 min; Potency, µM (highest dose often 57.5 µM), for the others: at the highest dose activity change, negative = active; 340,000 tested, 1.9% active; AID 651965, 2013; active = well fitted falling curve with a large enough effect; inconclusive = small, poorly fitted or top-dose-only effect; inactive = no such curve, though single readings can be large or run the other way; also: the source files actives as falling curves though it sought activators and does not explain the sign; nearly all actives have a fitted effect of over 65% in size
Target sequence (P80244 whole entry, looked up): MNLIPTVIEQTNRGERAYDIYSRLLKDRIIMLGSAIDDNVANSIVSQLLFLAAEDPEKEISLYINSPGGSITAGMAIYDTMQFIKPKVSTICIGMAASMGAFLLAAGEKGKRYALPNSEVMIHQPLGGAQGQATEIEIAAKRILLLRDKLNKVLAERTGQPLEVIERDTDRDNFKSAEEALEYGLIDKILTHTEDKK
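ClpP 10 microg/mL final, pH 8 Tris/KCl buffer with BSA, glycerol, Tween-20; compound pinned in; FRET-FV substrate; RT 20 min; Ex320/Em430; ΔFRET vs ADEP 5.8 microM, DMSO, no enzyme.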
* marks the source's active call; other numbers are inactive results; ? = inconclusive; nt = not tested or not shown; [ ] = dose if it differs, or a comment. Unless noted, calls follow the shape of the dose curve; as a rule, active = well fitted curve in the direction sought with a large enough effect; inconclusive = small, poorly fitted or top-dose-only effect, or another doubt; inactive = no such curve, though single readings can be large; an effect the other way counts as inactive or inconclusive. Potency is read from the fitted curve at half-maximal effect.

SMILES | TDP1 inh | DT40 TDP1 CPT | DT40 TDP1 no CPT | ClpP mod
COc1ccc(NC(=O)CN(C)C(=O)c2cc3c(s2)CCC3)cc1 | 1.3µM* | 2% | -13% | -2%
COCCCN1C(=O)C(CC(=O)NC2CCCCC2)CC(C(=O)N(C(C)C)C(C)C)=C1C (stereo not drawn) | nt | -9% | 2% | 1%
O=C(Nc1cccs1)Nc1cc(C(F)(F)F)ccc1Cl | 3% | ? | 16µM* | 0%
COc1cc(C(=O)NCC(c2ccco2)N2CCCC2)ccc1OCc1ccc(Cl)cc1Cl (stereo not drawn) | nt | ? | 23µM* | -2%
CCn1nc(C(=O)NCC(c2cccs2)N2CCOCC2)c2ccccc2c1=O (stereo not drawn) | 3% | 15µM* | 21µM* | 0%
CCOc1ccc(-c2c(C)nn3c(C)c(C(=O)NC(C)c4ccccc4)cnc23)cc1OCC (stereo not drawn) | 7% | 21µM* | 16µM* | -4%
CC(=O)Nc1ccc(Nc2ccc3c4c(cc(=O)n3C)-c3ccccc3C(=O)c24)cc1 | 9% | -25% | 6.5µM* | nt
COc1ccc(NS(=O)(=O)c2ccc(Br)cc2)cn1 | 4% | 2% | ? | nt
O=C(NCCN1C(=O)S/C(=C\c2cccnc2)C1=O)c1cc(S(=O)(=O)N2CCOCC2)ccc1F | 6% | ? | 18µM* | -4%
CC(=O)N/N=C/c1ccc([N+](=O)[O-])o1 | nt | ? | 21µM* | nt
CC1(C(=O)NCc2ccco2)Cc2c(-c3cccc(C(N)=O)c3)ccnc2O1 (stereo not drawn) | nt | 4.1µM* | 5.8µM* | -3%
Cc1ccc2nc(SCC(=O)c3ccc4c(c3)OCO4)[nH]c2c1 | 2% | 4% | -20% | 1%
COc1ccc(NC(=O)CN2C(=O)CCn3nc(-c4cccn4C)cc32)cc1Cl | 7% | 0% | -14% | -2%
COC(=O)c1c(N2C(=O)Nc3ccccc3N2O)sc(C)c1C | 3% | 4% | 2% | -1%
CC(C)Oc1ccc(CN2CCC2(C)C(=O)Nc2cccc3cccnc23)cc1 (stereo not drawn) | nt | 18µM* | ? | ?
CCOC(=O)Cn1c(=N)n(Cc2ccccc2)c2ccccc21 | 1% | -6% | -25% | -2%
CC(C)(C)C(=O)c1c(N)[nH]c(C(=O)c2ccccc2)c1-c1ccccc1Br | nt | 26µM* | 16µM* | 2%
Cc1ccc(Cn2c(C3CCCN3c3nc(-c4cc(Cl)c(N)c(Cl)c4)cs3)nc3cc(C(=O)NCCCO)ccc32)cc1 (stereo not drawn) | nt | ? | -28% | 1%
COc1cc(C2C(C#N)=C(SC)NC3=C2C(=O)CCC3)ccc1O (stereo not drawn) | -1% | 4% | -5% | nt
CC(C)(C)OC(=O)C[C@@H]1C/C=C\C[C@@H](CC(=O)N[C@H](CO)Cc2ccccc2)C(=O)NC[C@H](c2ccccc2)OC1=O | 0% | ? | ? | 2%
COc1cccc(C(=O)NCCS(=O)(=O)NCCCc2ccccc2)c1 | -13%[0.505 µM] | -20% | -16% | -1%
CN(c1ncnc2onc(-c3cccc(Cl)c3)c12)C1CCCCC1 | 4% | ? | 23µM* | -6%
COC(=O)C1=C(C)N(C)C(C)=C(C(=O)OC)C1c1ccsc1 | 4% | -2% | ? | 52%
Cc1ccc([C@H]2C[C@@H](n3cc(COC(=O)c4ccccc4)nn3)[C@H](O)CN2C(=O)C2CCCCC2)cc1 | nt | ? | 21µM* | -1%
CCn1cc(C(=O)N(C)c2cc(C)ccc2OC)c2cc(OC)c(OC)cc2c1=O | nt | -17% | -11% | -3%
SMILES | TDP1 inh | DT40 TDP1 CPT | DT40 TDP1 no CPT | ClpP mod
COc1ccccc1N1CCN(S(=O)(=O)CCNC(=O)CC2CCCCC2)CC1 | nt | 16µM* | 16µM* | 1%
Cc1csc(N(C)C(=O)CSc2nnc(COc3cccc4ccccc34)o2)n1 | 7% | 5.8µM* | 5.8µM* | 0%
C=C(C)C1CC=C(C)/C(=N/NC(=O)CCC(=O)Nc2ccccc2Cl)C1 (stereo not drawn) | 0% | ? | ? | nt
Cc1ccccc1OCC(=O)NCC(C)NC(=O)COc1ccccc1C (stereo not drawn) | 1% | -9% | -23% | 2%
CCO[C@@H]1OC(C(=O)N2CCN(Cc3ccc4c(c3)OCO4)CC2)=C[C@H](C2CCCCC2)[C@H]1CCCO | 8% | 21µM* | ? | 0%
Nc1cc2c(cc1N)-c1ccccc1C2 | nt | ? | 16µM* | nt
CCOc1ccc(CN2CCC(C(=O)Nc3cccc(-c4ccn[nH]4)c3)CC2)cc1Cl | 3% | ? | ? | -5%
COC(=O)C(CC(=O)c1ccc(Br)cc1)n1nc(C)cc1C (stereo not drawn) | 0% | ? | ? | nt
CSc1ccc(C2Nc3ccccc3-c3cc(C)nn32)cc1 (stereo not drawn) | 4% | -8% | -14% | ?
COc1ccc(-c2nc(CN3CCC(C(=O)NCc4ccc(C)cc4)CC3)c(C)o2)cc1OC | 7% | ? | ? | 4%
Cc1cc(NC(=O)c2cc(-c3cccc(OCC(C)C)c3)nc3ccccc23)no1 | 2% | ? | ? | ?
COc1ccc(C(CCNC(C)c2ccccc2)C(C)C)cc1 (stereo not drawn) | 3% | ? | 16µM* | nt
CC(C)c1ccc(NC(=O)CCC(=O)NCc2ccco2)cc1 | nt | ? | ? | 0%
c1ccc(CCNc2ccccn2)nc1 | nt | 0% | 2% | -8%
O=C(Nc1nn(Cc2ccc(Cl)cc2)cc1Br)c1ccc(COc2ccccc2Cl)o1 | 3% | 26µM* | 26µM* | -2%
COc1cccc(C2C(C(=O)c3ccc(C)o3)=C(O)C(=O)N2c2cc(C)on2)c1 (stereo not drawn) | 5% | 23µM* | ? | -1%
Cc1ccc(S(=O)(=O)Nc2ccc3c(c2)C(=O)c2ccccc2-3)cc1 | nt | ? | ? | 2%
O=C(c1cccc(C(F)(F)F)c1)C1CCCN(Cc2cccc(OCCO)c2)C1 (stereo not drawn) | nt | ? | 10µM* | -1%
CN1CCN(c2ccc(Nc3c4ccccc4nc4ccccc34)cc2)CC1 | 21% | nt | nt | nt
Cc1ccc2nc(-c3cccc(Cl)c3)c(Cc3ccccc3)n2c1 | nt | 21µM* | 16µM* | 4%
CCC(c1nnnn1CCOC)N1CCN(C(=O)c2ccco2)CC1 (stereo not drawn) | 4% | -3% | -8% | -4%
CCCCn1c(N)c(N(CC(C)C)C(=O)C2CCCO2)c(=O)[nH]c1=O (stereo not drawn) | nt | 8% | 3% | 0%
COc1cccc(Cn2cnc3c2c(=O)n(C)c(=O)n3C)c1 | 0% | 12µM* | 12µM* | -3%
CN(CC(=O)Nc1ccc(F)c(Cl)c1)S(=O)(=O)c1ccc2c(c1)n(C)c(=O)c(=O)n2C | -2% | ? | ? | -9%
